Laboratory results reported in PubChem BioAssay.
Active and inactive are the calls of the source.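 How the source made its calls: active means compounds killing one labelled cell type while sparing the other, by normalised counts and ratio limits, not self-fluorescent; inactive means the rest.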

Assay: EMT-state selective cytotoxicity in co-culture – imaging, PC-3E GFP, TEM4-18 mCherry, primary screen (AID 1345086);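 further: cells exposed to compound for 72 h before imaging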;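 on red/green cell ratio (normalised): normalised mesenchymal count divided by normalised epithelial count so high means epithelial killing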
Conditions: PC-3E GFP / TEM4-18 mCherry co-culture, imaging cell counts, at 1 µM; for red/green cell ratio (normalised): actives lie on both sides, counts scaled to control wells, 1 = unselective
[1] = measured here: epithelial PC-3E GFP cell survival
[2] = measured here: mesenchymal TEM4-18 mCherry cell survival

Row | Compound | red/green cell ratio (normalised) | normalised cell number [1] | normalised cell number [2]
1 | N=c1ccn2c(n1)O[C@@H]1[C@@H](O)[C@H](CO)O[C@@H]12 | 0.99 (inactive) | 0.27 | 0.27
2 | Cc1ccc([C@H](C)CC(=O)N2C(=S)O[C@H]3Cc4ccccc4[C@H]32)cc1 | 0.95 (inactive) | 1.05 | 1
3 | C/C=C/[C@@H]1C=C[C@@H]2C[C@H](C)CC[C@H]2[C@]1(C)/C(O)=C1\C(=O)[C@H](CO)N(C)C1=O | 1.03 (inactive) | 0.99 | 1.01
4 | CCCc1ccc(C(=O)O)nc1 | 0.84 (inactive) | 1.18 | 0.99
5 | COC(=O)[C@@]12Oc3ccc(-c4ccc5c(c4O)C(O)=C4C(=O)C[C@H](C)[C@H](O)[C@]4(C(=O)OC)O5)c(O)c3C(O)=C1C(=O)C[C@H](C)[C@@H]2O | 1.15 (inactive) | 0.96 | 1.1
6 | Cc1ccc(S[C@H]2OC(CO)C(O)[C@H](O)[C@@H]2N)cc1 (stereo not given in full) | 0.98 (inactive) | 1 | 0.97
7 | C/C=C\C(=O)O[C@@H]1[C@H](O)[C@@H](O)CO[C@@H]1C | 1.01 (inactive) | 0.99 | 0.99
8 | CC(=O)O[C@H]1C[C@@H](OC(C)=O)C(C)(C)C2C[C@@H](OC(C)=O)[C@]3(C)C(CC[C@@]4(C)[C@H](c5ccoc5)OC(=O)[C@H]5O[C@]543)[C@]21C (stereo not given in full) | 1.1 (inactive) | 0.93 | 1.02
9 | OC[C@H]1O[C@H](OC[C@H]2O[C@@H](O)[C@H](O)[C@@H](O)[C@@H]2O)[C@H](O)[C@@H](O)[C@H]1O | 0.93 (inactive) | 0.99 | 0.91
10 | CC(C)(O)[C@@H]1CC[C@](C)([C@H]2[C@@H](O)C[C@@]3(C)C4C[C@H](O[C@@H]5O[C@H](CO)[C@@H](O)[C@H](O)[C@H]5O)C5C(C)(C)[C@@H](O[C@@H]6OC[C@@H](O)[C@H](O)[C@H]6O)CC[C@@]56C[C@@]46CC[C@]23C)O1 (stereo not given in full) | 0.94 (inactive) | 0.98 | 0.92
11 | Cc1cccc(CN2CCN(C(c3ccccc3)c3ccc(Cl)c(C)c3)CC2)c1 (stereo not given) | 0.79 (inactive) | 1.23 | 0.97
12 | O=C(Nc1ccc(Cl)cc1)Nc1ccc(CO)cc1 | 0.86 (inactive) | 1.29 | 1.11
13 | C=CCOC(=O)N1C(=O)O[C@H]2C(OC(C)=O)C(COC(C)=O)O[C@H](Sc3ccc(C)cc3)[C@H]21 (stereo not given in full) | 0.89 (inactive) | 1.08 | 0.97
14 | CC(C)CCCC(C)C1CCC2C3CC[C@H]4CCCC[C@]4(C)C3CC[C@]12C (stereo not given in full) | 0.9 (inactive) | 1.1 | 0.99
15 | C[C@]12C=CC(=O)NC1CCC1C2CC[C@@]2(C)C1CC[C@@H]2C(=O)Nc1cc(C(F)(F)F)ccc1C(F)(F)F (stereo not given in full) | 0.83 (inactive) | 1.1 | 0.91
16 | O=C(O)c1c(Cl)nc(Cl)c2ccccc12 | 1.02 (inactive) | 0.97 | 0.99
17 | CC(C)CC1OC23SCC(c4ccccc4)N2C(=O)C1C(C)(C)S3 (stereo not given) | 0.9 (inactive) | 1.15 | 1.03
18 | COc1cc(-c2coc3cc(O)c(OC)c(O)c3c2=O)cc(O)c1OC | 0.95 (inactive) | 1.03 | 0.98
19 | C=C1C(=O)OC(C(=O)O)C1(O)CCCCCCCCC (stereo not given) | 0.96 (inactive) | 1.02 | 0.98
20 | CCC(C)[C@H]1O[C@]2(C=C[C@@H]1C)C[C@@H]1C[C@@H](C/C=C(\C)[C@@H](OC3C[C@H](OC)C(O[C@H]4C[C@H](OC)[C@@H](O)[C@H](C)O4)[C@H](C)O3)[C@@H](C)/C=C/C=C3\COC4[C@H](OC)C(C)=C[C@@H](C(=O)O1)[C@]34O)O2 (stereo not given in full) | 0.83 (inactive) | 1.13 | 0.93
21 | COc1c(N2CC[C@@H](CN)C2)c(F)cc2c(=O)c(C(=O)O)cn(CCCN3C(=O)c4ccccc4C3=O)c12 | 1.07 (inactive) | 1.03 | 1.1
22 | C=C1[C@@H](C)C2[C@H](Cc3c[nH]c4ccccc34)NC(=O)[C@]23C(=O)/C=C/[C@H](O)C(=O)/C(C)=C/[C@@H](C)C/C=C/[C@H]3[C@@H]1O (stereo not given in full) | 1.13 (inactive) | 0.96 | 1.08

Row | Compound | red/green cell ratio (normalised) | normalised cell number [1] | normalised cell number [2]
23 | CC(CCC(=O)O)[C@H]1CCC2C3C(C[C@H](O)[C@@]21C)[C@@]1(C)CC[C@@H](O)C[C@H]1C[C@H]3O (stereo not given in full) | 0.97 (inactive) | 1.01 | 0.98
24 | CO/C(C)=C1/C(=O)C(CO)OC1O (stereo not given) | 1.02 (inactive) | 0.93 | 0.95
25 | O=C1OCC[C@H]1Oc1ccc(Oc2cnc3ccc(Cl)cc3n2)cc1 | 1.01 (inactive) | 1.08 | 1.09
26 | O=C(O)C1CCN(C(=O)OCc2ccccc2)CC1 | 1.04 (inactive) | 0.9 | 0.94
27 | COc1c(N2CC[C@@H](CN)C2)c(F)cc2c(=O)c(C(=O)NO)cn(C3CC3)c12 | 1.1 (inactive) | 1.04 | 1.15
28 | C=C(C)n1cc(C(=O)OC)c(=O)c2cc(F)c(F)c(OC)c21 | 1.15 (inactive) | 0.99 | 1.14
29 | c1ccc(SCC2CCCNC2)cc1 (stereo not given) | 0.86 (inactive) | 1.24 | 1.06
30 | OCC1O[C@H](O[C@H]2OC(CO)[C@@H](O)[C@@H](O)C2O)C(O)[C@H](O)[C@@H]1O (stereo not given in full) | 1.12 (inactive) | 1.01 | 1.13
31 | CC(=O)OC1CCC2(C)C3CC(=O)C4(C)C(CC5OC6(CCC(C)CO6)[C@@H](C)C54)C3CC[C@H]2C1 (stereo not given in full) | 0.89 (inactive) | 1.05 | 0.93
32 | C[C@@H](Oc1ccc(Oc2ccc3ncc(Cl)nc3c2)cc1)C(=O)O | 0.86 (inactive) | 1.19 | 1.03
33 | COc1cc(C(=O)O)cc(OC)c1O | 1.08 (inactive) | 1 | 1.07
34 | O=c1cc(-c2ccccc2)oc2cc(O)ccc12 | 0.8 (inactive) | 1.2 | 0.97
35 | COC(=O)C[C@@H]1C2(C)C(=O)[C@@H](CC3=C4C=C(OC)O[C@@H](c5ccoc5)[C@]4(C)CCC32)[C@H](O)C1(C)C (stereo not given in full) | 1.13 (inactive) | 0.99 | 1.12
36 | Nc1cc2ccccc2[nH]c1=O | 0.91 (inactive) | 1.14 | 1.04
37 | O=C(O)[C@@H](S)[C@@H](S)C(=O)O | 1.16 (inactive) | 0.95 | 1.1
38 | CCCCCCCCCCCCCc1ccco1 | 1.13 (inactive) | 0.74 | 0.83
39 | C[C@H]1[C@H]2CCC3C4CC=C5C[C@@H](N(C)C)CC[C@]5(C)C4CC[C@@]32CN1C (stereo not given in full) | 0.93 (inactive) | 0.89 | 0.83
40 | COC(=O)[C@H](Cc1ccccc1)NC(=O)/C(=C1\OC(=O)C(c2ccccc2)=C1O)c1ccccc1 | 0.97 (inactive) | 0.92 | 0.9
41 | C#C[C@]1(O)CC[C@@H]2C3[C@H](C)CC4=C(CCC(=O)C4)[C@H]3CC[C@@]21C (stereo not given in full) | 1.13 (inactive) | 1.07 | 1.21
42 | CO[C@H]1OC2COC(c3ccccc3)OC2[C@H](OCc2ccccc2)[C@@H]1OCc1ccccc1 (stereo not given in full) | 1 (inactive) | 1.15 | 1.15
43 | O=C[C@H](O)[C@@H](O)[C@H](O)CO | 0.99 (inactive) | 0.97 | 0.97
44 | O=C1C[C@@H]2[C@H](Br)[C@@H](O)C[C@@H]2O1 | 0.73 (inactive) | 1.24 | 0.91

Row | Compound | red/green cell ratio (normalised) | normalised cell number [1] | normalised cell number [2]
45 | Cc1c(O)c(O)cc2oc3cc(O)cc(O)c3c(=O)c12 | 1.06 (inactive) | 1.06 | 1.12
46 | C[C@@H]1CC[C@@]23CCC4(C)[C@@](C=CC5[C@@]6(C)CCC(=O)C(C)(C)C6CC[C@]54C)(OC2=O)C3[C@H]1C (stereo not given in full) | 1.03 (inactive) | 0.95 | 0.98
47 | CC(C)=CCCC(C)[C@@H]1CC[C@]2(C)C3=C(CC[C@@]12C)C1(C)CC[C@H](O)C(C)(C)C1CC3 (stereo not given in full) | 0.9 (inactive) | 1.09 | 0.98
48 | COc1c(N2CC[C@@H](CN)C2)c(F)cc2c(=O)c(C(=O)O)cn(CCCCN3C(=O)c4ccccc4C3=O)c12 | 1 (inactive) | 1.09 | 1.09
49 | CC(CC(=O)N1C(=S)SC[C@@H]1c1ccccc1)N1C(=S)SC[C@@H]1c1ccccc1 (stereo not given in full) | 0.88 (inactive) | 1.18 | 1.04
50 | Cc1ccc(S[C@H]2OC(CO)C(O)[C@@H]3OC(=O)N[C@H]23)cc1 (stereo not given in full) | 0.98 (inactive) | 1.01 | 0.99
51 | C=C1C(=O)OC(C(=O)OC)C1(O)CCCCCCCCC (stereo not given) | 1.05 (inactive) | 0.99 | 1.04
52 | C=C(C)[C@@H]1CC[C@]2(CO)CC[C@]3(C)[C@H](CCC4[C@@]5(C)CC[C@H](O)C(C)(C)C5CC[C@]43C)C12 (stereo not given in full) | 0.84 (inactive) | 1.09 | 0.91
53 | COc1cc([C@@H]2c3cc4c(cc3[C@H](O)C3COC(=O)[C@H]32)OCO4)cc(OC)c1OC (stereo not given in full) | 1.4 (inactive) | 0.16 | 0.22
54 | C/C=C/c1cc2c(c(=O)o1)C(=O)[C@@H](O)[C@H](C)O2 | 1.02 (inactive) | 0.9 | 0.92
55 | OCc1cc(Br)ccc1Cl | 1.07 (inactive) | 1.07 | 1.14
56 | CC(C)CCCC(C)C1CCC2C3CC[C@H]4CC(=O)CC[C@]4(C)C3CC[C@]12C (stereo not given in full) | 0.94 (inactive) | 1.04 | 0.97
57 | Cc1cc(O)c2c(c1)Cc1cccc(O)c1C2=O | 0.94 (inactive) | 1.28 | 1.2
58 | CCC(CCC(C)[C@H]1CCC2C3CC=C4C[C@@H](O)CC[C@]4(C)C3CC[C@@]21C)C(C)C (stereo not given in full) | 1.04 (inactive) | 1.04 | 1.08
59 | CC(CC(=O)N1C(=O)OC[C@H]1c1ccccc1)N1C(=S)OC[C@@H]1c1ccccc1 (stereo not given in full) | 0.97 (inactive) | 1.02 | 0.99
60 | C=C1[C@@H](C)C2[C@H](Cc3c[nH]c4ccccc34)NC(=O)[C@]23C(=O)/C=C/C(=O)[C@H](O)/C(C)=C/[C@@H](C)C/C=C/[C@H]3[C@@H]1O (stereo not given in full) | 0.87 (inactive) | 1.25 | 1.09
61 | Clc1ccc2ncc(Cl)nc2c1 | 1.15 (inactive) | 0.91 | 1.05
62 | COC(=O)c1cn(C2CC2)c2c(OC)c(F)c(F)c(N)c2c1=O | 1.1 (inactive) | 0.97 | 1.07
63 | COc1ccc(-c2oc3ccccc3c(=O)c2OC)cc1 | 0.92 (inactive) | 1.18 | 1.08
64 | CC(=O)O[C@H]1CC[C@@]2(C)C(=CCC3C2CC[C@@]2(C)C3CC[C@@H]2C(C)CCCC(C)C)C1 (stereo not given in full) | 1.16 (inactive) | 0.99 | 1.15
65 | COc1cc(/C=C/C(=O)O)cc(OC)c1 | 1.01 (inactive) | 0.91 | 0.93
